Measured values: PubChem BioAssay (NCATS)
Results filed as inconclusive are left out. Entries that show only a call come without a potency. The source made the active and inactive calls. The call rests on the fitted dose curve; in most records, active means well fitted inhibition curve with a large enough effect; inconclusive means small, poorly fitted or top-dose-only effect; inactive means no such curve, though single readings can be large or run the other way.

Tested on: Zika virus NS2B-NS3 protease (linked construct)
Experiment: Primary screen NINDS Rhodamine qHTS for Zika virus inhibitors (AID 1347160); further: nearly all actives have a fitted effect of over 55% in size
Conditions: purified NS2B-NS3 protease, Rhodamine110 substrate fluorescence; series mostly up to 57.1 µM
Outline: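 In 10 mM Tris-HCl pH 8.0 containing 0.01% Tween 20, linked NS2B-NS3 protease (25 nM final) is exposed to test compounds for 15 min. Cleavage of 1.5 microM Rhodamine110 substrate is tracked by fluorescence over 15 min.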

Structure (SMILES) | Potency
O=C1NC(=O)C(c2cnc3ccccn23)=C1c1cn2c3c(cc(F)cc13)CN(C(=O)N1CCCCC1)CC2 | inactive
C=C1C(=O)O[C@H]2C1CCC(C)=C1C(=O)C=C(C)[C@@]12O (stereo not given in full) | inactive
O=C(COc1ccc2ccccc2c1Br)Nc1cccnc1 | inactive
CC1=CC2/C=C(\C)CCC3OC(C)(C)OC3CCC(=O)C23C(=O)NC(CC(C)C)C3C1C (stereo not given) | inactive
O=C(NCc1ccccc1)c1ccc2c(=O)n(-c3cccc(C(F)(F)F)c3)c(=S)[nH]c2c1 | inactive
CC(=O)NC(C)c1cnc(-c2cnc(Oc3ccc(OC(C)C)cc3)s2)s1 (stereo not given) | inactive
C[C@@H](NC(=O)[C@H](O)c1cc(F)cc(F)c1)C(=O)N[C@@H]1C(=O)N(C)c2ccccc2-c2ccccc21 | inactive
CCC(CC)(NC(=O)C(C)C)C(=O)N[C@@H](CCCN=C(N)N)C(=O)NC1(C(=O)NC(c2ccc(F)cc2)c2ccc(F)cc2)CCCC1 | inactive
NC(=O)C1=CC2C3C=CC2C(OC3=O)O1 (stereo not given) | inactive
COc1cc2ncnc(Nc3ccc(F)c(Cl)c3)c2cc1O | inactive
COc1ccc(CCO[C@@H]2O[C@H](CO[C@H]3OC[C@](O)(CO)[C@H]3O)[C@@H](OC(=O)/C=C/c3ccc(O)c(O)c3)[C@H](O[C@@H]3O[C@@H](C)[C@H](O)[C@@H](O)[C@H]3O)[C@H]2O)cc1OC | inactive
CN(C)CC#CCCC(=O)C(O)(c1ccccc1)C1CCC1 (stereo not given) | inactive
C=C1C(=O)OC2/C=C(/C)C3=CC(=O)C(C)(CC(OC(=O)/C(C)=C/COC(C)=O)C12)O3 (stereo not given) | inactive
CCS(=O)c1nc(-c2cccc(OCc3ccccc3)c2)cc(C(F)(F)F)n1 (stereo not given) | inactive
COc1c(C(C)C)c(O)c(O)c2c1C(OC)[C@H]1OC(=O)[C@@]23CCCC(C)(C)[C@H]13 (stereo not given in full) | inactive
CCOC(=O)c1ccc(OCCC2CCN(c3ccc(C)nn3)CC2)cc1 | inactive
CC(C)(Cc1ccccc1)NCC(O)c1ccc(O)c(NS(C)(=O)=O)c1 (stereo not given) | inactive
C=C1CC[C@H]2C(=C)CC[C@H]3C(=C)C(=O)O[C@@H]3[C@@H]12 | inactive
CNc1ccc([N+](=O)[O-])c(Nc2ccc3[nH]ncc3c2)n1 | inactive
CC(=O)OCC(=O)[C@@]12O[C@@H]1C[C@H]1[C@@H]3CC=C4C[C@@H](O)CC[C@]4(C)[C@H]3CC[C@@]12C | inactive
CC(C)(C)c1ccc2c(c1)CC[C@H]2NC(=O)Nc1cccc2[nH]ncc12 | inactive
C=C1C(=O)OC2/C=C(\CO)CC/C=C(\C=O)C(O)C(OC(=O)C(C)CC)C12 (stereo not given) | inactive
Cc1nc(N2CCN(C(=O)c3ccco3)CC2)c2c3c(sc2n1)CCCC3 | inactive
CC(C)c1ccccc1OC(=O)NCCc1ccc2ccccc2c1 | inactive
O=C(Nc1cc(C(F)(F)F)ccc1N1CCCCC1)c1ccncc1 | inactive
